# Test results reported in PubChem BioAssay (NCATS).
# Results filed as inconclusive are left out. Entries that show only a call come without a potency. The source made the active and inactive calls. Unless noted, the call rests on the fitted dose curve.
# How the values were obtained:
# [1] = qHTS for Inhibitors of the Functional Ribonucleoprotein Complex (vRNP) of Lassa (LASV) Arenavirus: Viability assay - alamar blue signal for LASV Primary Screen (AID 1347083; calls by dose curve; tested in HEK293 reporter line; further: nearly all actives have a fitted effect of over 80% in size)
# [2] = qHTS for Inhibitors of the Functional Ribonucleoprotein Complex (vRNP) of Lymphocytic Choriomeningitis Arenaviruses (LCMV): Viability assay - alamar blue signal for LCMV Primary Screen (AID 1347085; calls by dose curve; tested in HEK293 reporter line; further: nearly all actives have a fitted effect of over 80% in size)
# [3] = target: Nucleoprotein (Lymphocytic choriomeningitis virus (strain Armstrong)) (UniProt P09992); experiment: qHTS for Inhibitors of the Functional Ribonucleoprotein Complex (vRNP) of Lymphocytic Choriomeningitis Arenaviruses (LCMV): LCMV Primary Screen - GLuc reporter signal (AID 1347086); further: nearly all actives have a fitted effect of over 70% in size
# Potency means the concentration at half of the fitted maximal effect.
# Sequence of Nucleoprotein (Lymphocytic choriomeningitis virus (strain Armstrong)) (P09992 whole entry, looked up): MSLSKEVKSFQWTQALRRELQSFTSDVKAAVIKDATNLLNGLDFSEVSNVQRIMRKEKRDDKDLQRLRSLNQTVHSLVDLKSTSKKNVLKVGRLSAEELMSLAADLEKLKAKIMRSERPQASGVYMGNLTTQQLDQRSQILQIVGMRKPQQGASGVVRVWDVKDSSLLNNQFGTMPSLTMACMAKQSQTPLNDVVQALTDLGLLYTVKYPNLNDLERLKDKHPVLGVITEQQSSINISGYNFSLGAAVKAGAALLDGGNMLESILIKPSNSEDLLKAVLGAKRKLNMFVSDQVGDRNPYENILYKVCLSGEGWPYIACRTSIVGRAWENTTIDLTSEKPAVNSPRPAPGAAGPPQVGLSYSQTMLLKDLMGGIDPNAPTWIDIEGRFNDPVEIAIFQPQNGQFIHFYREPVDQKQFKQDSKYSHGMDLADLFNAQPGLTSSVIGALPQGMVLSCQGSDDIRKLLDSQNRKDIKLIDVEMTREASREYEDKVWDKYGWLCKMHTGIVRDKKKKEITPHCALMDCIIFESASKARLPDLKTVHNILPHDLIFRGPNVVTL
SMILES,Potency [1],Potency [2],Potency [3]
CCCCC/C(C=O)=C\c1ccccc1,inactive,inactive,inactive
COc1c(N2CCNC(C)C2)c(F)cc2c(=O)c(C(=O)O)cn(C3CC3)c12 (configuration not stated),inactive,inactive,inactive
CCOc1cc(N2CCC(O)CC2)ccc1Nc1ncc2c(n1)N(C)c1ccccc1C(=O)N2C,7690 nM (active),6850 nM (active),3430 nM (active)
C/C(=C1\CCOC(=O)S1)N(C=O)Cc1cnc(C)nc1N,inactive,inactive,inactive
CCOC(=O)C(=O)CCCCCCl,inactive,inactive,inactive
CCC(=O)N1CCN(c2ccc(-n3c(=O)ccc4cnc5ccc(-c6cnc7ccccc7c6)cc5c43)cc2C(F)(F)F)CC1,15.3 nM (active),27.3 nM (active),68.5 nM (active)
Cc1cnc(Nc2ccc(F)cc2Cl)nc1-c1c[nH]c(C(=O)N[C@H](CO)c2cccc(Cl)c2)c1,15300 nM (active),7690 nM (active),17200 nM (active)
NC(=O)c1ccc(I)c([N+](=O)[O-])c1,inactive,inactive,inactive
CC[N+](C)(CC)CCOC(=O)C(O)(c1ccccc1)C1CCCCC1 (configuration not stated),inactive,inactive,inactive
NCCO,inactive,inactive,inactive
C[C@@H](N)Cc1cnc[nH]1,inactive,inactive,inactive
Cc1cccc(C)c1NC(=O)c1ccccc1C(=O)O,inactive,inactive,inactive
O=C1CCCN1CC#CCN1CCCC1,inactive,inactive,inactive
CCC[C@H](NC(=O)C(C#N)=Cc1cccc(Br)n1)c1ccccc1,34300 nM (active),inactive,inactive
Nc1ccc(O)c([N+](=O)[O-])c1,inactive,inactive,inactive
C[C@]12C[C@H](O)[C@H]3[C@@H](CCC4=CC(=O)CC[C@@]43C)[C@@H]1CC[C@@H]2C(=O)CO,inactive,inactive,inactive
CCCCCCCCOc1ccc(C(=O)c2ccccc2)c(O)c1,inactive,inactive,inactive
CC(=O)NCCC(=O)N[C@@H](CCC(N)=O)C(=O)N[C@@H](CO)C(=O)N[C@@H](CCC(N)=O)C(=O)N[C@@H](CCC(N)=O)C(=O)N[C@H](C(=O)N[C@@H](Cc1ccccc1)C(=O)N[C@]1(C)CCCCCCC=CCCC[C@@](C)(C(=O)N[C@@H](CCC(N)=O)C(=O)N[C@@H](CC(N)=O)C(N)=O)NC(=O)[C@H](CC(C)C)NC(=O)[C@H](CC(C)C)NC(=O)[C@@H](CCCNC(=N)N)NC(=O)[C@H](Cc2c[nH]c3ccccc23)NC(=O)[C@H](CC(C)C)NC(=O)[C@H](CC(N)=O)NC1=O)[C@H](C)O,inactive,inactive,inactive
C=C1C(=CC=C2CCC[C@]3(C)[C@@H]([C@H](C)C=C[C@H](C)C(C)C)CC[C@@H]23)C[C@@H](O)C[C@@H]1O,13700 nM (active),13700 nM (active),inactive
COc1cc2nc(-c3ccc(N4CCN(C)CC4)cc3)nc(NCCN3CCOCC3)c2cc1OC,769 nM (active),968 nM (active),432 nM (active)
NCCCC(N)(C(=O)O)C(F)F (configuration not stated),inactive,inactive,inactive
Nc1cccc(S(=O)(=O)N2CCCN(S(=O)(=O)c3ccc4c(c3)OCCO4)CC2)c1,inactive,inactive,inactive
CC1=C(CO)C(=O)O[C@@H]([C@@H](C)[C@H]2CC[C@H]3[C@@H]4C[C@H]5O[C@]56[C@@H](O)C=CC(=O)[C@]6(C)[C@@H]4CC[C@]23C)C1,3060 nM (active),3850 nM (active),1530 nM (active)
O=C(Nc1ccc(OC(F)(F)F)cc1)c1sccc1NCc1ccnc2ccccc12,inactive,inactive,inactive
CC1=NN(c2ccccc2)C(=O)C1,inactive,inactive,inactive
CCC(C)(Oc1ccc(C2(c3ccc(OC(C)(CC)C(=O)O)cc3)CCCCC2)cc1)C(=O)O (configuration not stated),inactive,inactive,inactive
CN1CC[C@@H](c2c(O)cc(O)c3c(=O)cc(-c4ccccc4Cl)oc23)[C@@H](O)C1,137 nM (active),217 nM (active),344 nM (active)
CCN1CCN(CC(=O)Nc2ccc(-c3cccc4c(=O)cc(N5CCOCC5)oc34)c3sc4ccccc4c23)CC1,544 nM (active),1220 nM (active),1220 nM (active)
Cc1cn(-c2cc(NC(=O)c3ccc(C)c(Nc4nccc(-c5cccnc5)n4)c3)cc(C(F)(F)F)c2)cn1,inactive,inactive,inactive
